# Bioassay records (PubChem BioAssay)
# Sampled rows, rich in hits. Any-hit rate of the full collection: about 1.1%.
# Vaccinia Venus: inhibitors of vaccinia virus (Venus reporter) | Potency, µM (series often up to 36.5 µM), inactives show at the highest dose activity change, negative = inhibition, most hits filed as inhibitors | AID 720580 | hit rate 0.46% among 330,000 | Vaccinia virus Venus reporter expression, fluorescence; calls by dose curve; tested in A549 cells; note: nearly all actives have a fitted effect of over 30% in size
# VACV mCherry inh: vaccinia inhibition (mCherry reporter) | Vaccinia virus mCherry reporter infection, fluorescence | Potency, µM (series often up to 36.5 µM), without a hit: at the highest dose activity change, negative = inhibition, most hits filed as inhibitors | AID 720579 | hit rate 0.63% among 310,000; calls by dose curve; tested in A549 cells; note: nearly all actives have a fitted effect of over 35% in size
# AmpC no deterg: inhibitors of E. coli AmpC beta-lactamase without detergent. P00811. Potency, µM (titrated, usually from 57.1 µM), for the others: top-dose activity change, negative = inhibition, actives largely listed as inhibitors. AID 485341. AmpC nitrocefin hydrolysis, absorbance 480 nm, 0.0001% Triton. hit rate 0.52% among 330,000;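 note: plate controls were no compound for no effect and no enzyme for full effect; nearly all actives have a fitted effect of over 20% in size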
# Target sequence (P00811 whole entry, looked up): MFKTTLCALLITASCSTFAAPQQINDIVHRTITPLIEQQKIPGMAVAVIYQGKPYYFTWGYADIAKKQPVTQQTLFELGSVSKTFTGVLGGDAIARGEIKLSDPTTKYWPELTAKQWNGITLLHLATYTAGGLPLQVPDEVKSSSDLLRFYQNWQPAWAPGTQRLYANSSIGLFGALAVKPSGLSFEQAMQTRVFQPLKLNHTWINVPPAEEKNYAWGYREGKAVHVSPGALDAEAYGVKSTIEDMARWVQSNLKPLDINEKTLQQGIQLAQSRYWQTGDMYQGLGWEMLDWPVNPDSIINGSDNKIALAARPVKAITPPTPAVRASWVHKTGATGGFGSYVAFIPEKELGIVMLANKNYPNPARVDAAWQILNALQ
#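 20 mM phosphate pH 7.0 + 0.01% (detergent screen) or 0.0001% Triton X-100; 5.3 nM AmpC reagent; cpd preinc 15 min RT; nitrocefin (800 uM stock) to start; A480 q20 s × 4 min; Activity was normalised to no-enzyme and no-compound control wells.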
# AmpC detergent: AmpC beta-lactamase inhibition with detergent present; AmpC hydrolysis of nitrocefin, absorbance 480 nm, 0.01% Triton; Potency, µM (doses to about 114 µM), inactives show at the highest dose activity change, negative = inhibition, most hits filed as inhibitors; hit rate 0.041% among 370,000; AID 485294;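 note: 0% = no-compound wells and -100% = no-enzyme wells; nearly all actives have a fitted effect of over 25% in size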
#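 AmpC (5.3 nM in the dispensed reagent) in 20 mM phosphate pH 7.0 with 0.01% (detergent screen) or 0.0001% Triton X-100 was preincubated with compounds for 15 min at room temperature. Nitrocefin was then added from an 800 uM solution, and hydrolysis was followed at 480 nm.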
# * marks the source's active call; other numbers are inactive results; i = inactive; u = inconclusive; x = no result given. Unless noted, calls come from the whole dose curve; as a rule, active = well fitted curve in the direction sought with a large enough effect; inconclusive = small, poorly fitted or top-dose-only effect, or another doubt; inactive = no such curve, though single readings can be large; an effect the other way counts as inactive or inconclusive. Unless noted, % is set by controls: 0 for no effect and ±100 for the full control effect; potency is the fitted concentration of half-maximal effect.
SMILES,Vaccinia Venus,VACV mCherry inh,AmpC no deterg,AmpC detergent
Cc1cc(C(=O)Nc2ccccc2-c2nc(CNC(=O)c3cc4ccccc4cn3)c(C)o2)c(C)o1,7.0%,-8.1%,x,x
CN(C)S(=O)(=O)c1ccc(C(=O)Nc2nnc(-c3ccc4c(c3)CCCC4)o2)cc1,-20.8%,u,2.82µM*,u
NC(=S)N=Nc1c(O)[nH]c2cc(F)c(F)cc12,2.24µM*,3.16µM*,-25.0%,-7.1%
CSc1nccc(-c2cc(Cl)c3c(c2)CC(CNC(=O)c2ccc(C)nc2)O3)n1 (stereo unspecified),-0.4%,i,x,x
Cc1cc(C)c(S(=O)(=O)/N=C2\C=CC(=O)C(Cl)=C2)c(C)c1,x,x,5.01µM*,u
Clc1ccccc1N1CCN(c2ncnc3nc[nH]c23)CC1,-14.0%,-4.9%,8.91µM*,u
C#CCOCCOCCOCCNc1nc(N2CCN(C(=O)CCCCCCCCCCNC(=O)[C@@H](CCSC)n3cc(CCO)nn3)CC2)nc(N2CCN(C(=O)CCCCCCCCCCNC(=O)[C@@H]([C@H](C)O)n3cc(C)nn3)CC2)n1,u,-0.6%,228.6%,-3.2%
CN(C)CC(C(=O)c1ccccc1)c1ccccc1 (stereo unspecified),10µM*,14.1µM*,-21.5%,u
C#CCOCCOCCOCCNc1nc(N2CCN(C(=O)CCCCCCCCCCNC(=O)[C@H](CCCCN)n3cc(C[C@@H](C)CC)nn3)CC2)nc(N2CCN(C(=O)CCCCCCCCCCNC(=O)[C@@H]([C@H](C)O)n3cc(C)nn3)CC2)n1,7.94µM*,11.2µM*,298.4%,0.6%
COc1cccc(CN2CCC(n3cc(C(=O)NC4CCCC4)nn3)CC2)c1O,-0.8%,-4.1%,x,x
COc1ccc(/C=C\C(=O)O[C@@H]2C(O)C(O[C@@H]3OC(C)[C@H](O[C@@H]4OCC(O[C@H]5O[C@H](CO)[C@@H](O)C(O)C5O)C(O)C4O)C(O)C3O)[C@H](OC(=O)[C@]34CCC(C)(C)C[C@@H]3C3=CCC5[C@@]6(C)CC(O)C(O[C@@H]7OC(CO)C(O)[C@H](O)[C@H]7O)[C@@](C)(C(=O)O)C6CC[C@@]5(C)[C@]3(CO)CC4)O[C@H]2C)cc1 (stereo partly specified),11.2µM*,u,171.7%,x
O=C1C(Cl)=CC(=Nc2ccc(O)cc2)C=C1Cl,x,x,28.2µM*,u
CCOc1cccc2cc(-c3csc(NC(=O)CCC(=O)NCCCN4CCC(C)CC4)n3)c(=O)oc12,x,x,-25.9%,-0.7%
COc1ccc(-n2nnnc2SCC(=O)N2CCOCC2)cc1,-5.1%,i,0.891µM*,u
CCCCCCCCCC[n+]1ccc(/C=C/c2c(C)[nH]c3ccccc23)c2ccccc21,i,i,x,x
FCCCOc1ccc(-c2nccc(-c3ccc(Cl)cc3)n2)cc1,-9.1%,x,0.112µM*,4.8%
COc1ccc(C(=O)OCn2nnc3ccccc3c2=O)cc1OC,15.4%,4.2%,-6.0%,-3.7%
O[C@@H]1[C@@H](O)C=C2CCN3Cc4cc5c(cc4[C@H]1C23)OCO5 (stereo partly specified),3.98µM*,u,-15.9%,u
O=C(Nc1ccc(N2CCOCC2)c(Cl)c1)c1ccc([N+](=O)[O-])o1,u,u,-8.7%,-0.8%
Cc1ccc(C)c(N(CC(=O)Nc2cc(Cl)ccc2Oc2ccccc2)S(C)(=O)=O)c1,u,x,9.8%,-11.7%
COC(=O)c1c(OCc2cccnc2)cc(=O)n2c1CCN(C(=O)c1c3c(nn1C)CCCC3)CC2,-13.7%,-14.7%,x,x
COc1nc(Nc2ccc(O)cc2)nc(OC(C(F)(F)F)C(F)(F)F)n1,x,x,3.8%,-5.5%
CCOc1ccc(N2CC(NC(=O)c3ccco3)CC2=O)cc1 (stereo unspecified),-6.9%,-9.8%,x,2.8%
COC(=O)[C@@H]1CCCN1S(=O)(=O)Cc1ccccc1,-5.5%,i,x,x
O=C(Nc1ccc2oc(-c3ccncc3)nc2c1)c1ccc([N+](=O)[O-])o1,u,10µM*,-18.2%,-13.3%
SMILES,Vaccinia Venus,VACV mCherry inh,AmpC no deterg,AmpC detergent
CCOc1ccc(C(=O)NC(=S)NC2CCCC2)cc1[N+](=O)[O-],-10.3%,-7.9%,10µM*,u
Cc1cccc(CC(=O)OCn2nnc3ccccc3c2=O)c1,4.6%,7.4%,10µM*,-18.8%
COc1cc(=O)n2c(c1C(=O)NC(C)c1ccco1)CCN(Cc1ccccc1Cl)CC2 (stereo unspecified),0.0%,i,x,x
O=C(Cc1ccccc1)OCn1nnc2ccccc2c1=O,-11.4%,i,-16.8%,-7.4%
Cc1ccc(-n2nc3ccc(NC(=O)/C=C/c4ccco4)cc3n2)cc1,u,u,28.2µM*,-8.2%
Cc1cc(CC(C)CC(C)(C)C)n(O)c(=O)c1 (stereo unspecified),u,1µM*,x,x
O=C(N/N=C/c1c[nH]c2ccccc12)c1ccccc1Cl,-7.9%,-15.3%,-25.2%,-0.5%
COc1ccccc1NC(C)C(=O)c1c[nH]c2ccccc12 (stereo unspecified),-10.3%,i,x,x
CN1CCc2cc3c(cc2C1O)OCO3 (stereo unspecified),-2.3%,-1.2%,x,x
CC(C)C(=O)N1CCN(c2ccc(NC(=O)c3ccc([N+](=O)[O-])o3)cc2Cl)CC1,u,u,-13.1%,8.0%
COc1cccc(-c2nc(CS(=O)(=O)CC(=O)Nc3cccc(C)c3C)c(C)o2)c1,u,-16.4%,44.7µM*,u
N=C1SC(c2ccccc2)C(=O)N1c1ncc(Cc2ccccc2)s1 (stereo unspecified),-8.8%,-5.1%,31.6µM*,7.8%
NS(=O)(=O)c1ccc(N/N=C2/CCCCC2C2CCCCC2)c([N+](=O)[O-])c1 (stereo unspecified),15.8µM*,20µM*,-29.0%,-8.3%
O=c1[nH]cnc2c1sc1nc3c(c(-c4ccc(Cl)cc4)c12)CCC3,2.82µM*,x,-15.0%,-1.4%
Cc1ccnc2c(N3C(=O)C4C5C=CC(C5)C4(C)C3=O)cccc12 (stereo unspecified),-3.7%,-5.6%,7.08µM*,u
O=C(N/N=C/c1c[nH]c2ccccc12)c1ccc(Br)cc1,-21.9%,-21.1%,20µM*,-11.1%
Cc1cccc(C)c1N(CC(=O)Nc1cc(Cl)ccc1Oc1ccccc1)S(C)(=O)=O,u,x,0.159µM*,u
Nc1nc(-c2ccccc2)cc(-c2ccccc2O)n1,11.2µM*,u,-25.5%,3.3%
Cc1cccc(NC(=S)Nc2cccc(C(F)(F)F)c2)n1,0.0%,-10.2%,-34.6%,-8.2%
CN1CCN(c2ccc(NC(=O)c3ccc([N+](=O)[O-])o3)cc2Cl)CC1,u,12.6µM*,-14.1%,-6.6%
O=C(N/N=C/c1c[nH]c2ccccc12)c1cc(Cl)ccc1O,x,x,15.8µM*,-8.7%
O=C(c1ccc2c(c1)OCO2)N(Cc1cccs1)C1(C(=O)NC2CCCCC2)CCCCC1,u,15.8µM*,18.4%,-10.7%
O=C(COc1ccccc1C(=O)OCC(=O)Nc1cccc2ccccc12)Nc1ccc(Br)cc1,-22.7%,-2.6%,x,x
O=C(CCS(=O)(=O)c1ccc(Br)cc1)Nc1cc(F)ccc1F,u,11.2µM*,-22.1%,0.2%
Clc1cccc[n+]1CCCCCC[n+]1ccccc1Cl,-4.7%,-8.8%,x,x
C/C(=N\NC(=O)c1nn(C)c(C)c1Br)c1cccc(NC(=O)c2ccoc2C)c1,-7.4%,i,31.6µM*,u
COc1cccc2cc(C(=O)NCc3ccco3)c(=Nc3ccc(C(=O)O)cc3)oc12,10µM*,7.94µM*,-27.5%,-2.9%
